Assay results published in PubChem BioAssay (Tox21).
Inconclusive results are not listed. Values without a mark were called inactive. The source made the active and inactive calls. Calls come from the whole dose curve; as a rule, active = well fitted curve in the direction sought with a large enough effect in the repeat runs; inconclusive = weak or mixed curves; inactive = no such curve, though single readings can be large; an effect the other way counts as inactive or inconclusive.

Each molecule was assayed against Nuclear receptor subfamily 1 group I member 2 (Rattus norvegicus) (UniProt Q9R1A7) (assay: Rat pregnane X receptor (rPXR) activation by small molecules, qHTS assay (AID 1346983; note: nearly all actives have a fitted effect of over 20% in size)). Settings: rPXR luciferase reporter cells, One-Glo luminescence, 24 h; max activation: stronger effect = higher value.
Method in brief: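 Cell-based rPXR activation assay: rPXR cells, 2,000 per well, rested 5hr at 37 C, then exposed to compounds in DMSO for 24 hr at 37 C. Luciferase activity read by One-Glo luminescence after 30 min at room temperature.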
% is set by controls: 0 for no effect and ±100 for the full control effect.

Nuclear receptor subfamily 1 group I member 2 (Rattus norvegicus), sequence (Q9R1A7 whole entry, looked up): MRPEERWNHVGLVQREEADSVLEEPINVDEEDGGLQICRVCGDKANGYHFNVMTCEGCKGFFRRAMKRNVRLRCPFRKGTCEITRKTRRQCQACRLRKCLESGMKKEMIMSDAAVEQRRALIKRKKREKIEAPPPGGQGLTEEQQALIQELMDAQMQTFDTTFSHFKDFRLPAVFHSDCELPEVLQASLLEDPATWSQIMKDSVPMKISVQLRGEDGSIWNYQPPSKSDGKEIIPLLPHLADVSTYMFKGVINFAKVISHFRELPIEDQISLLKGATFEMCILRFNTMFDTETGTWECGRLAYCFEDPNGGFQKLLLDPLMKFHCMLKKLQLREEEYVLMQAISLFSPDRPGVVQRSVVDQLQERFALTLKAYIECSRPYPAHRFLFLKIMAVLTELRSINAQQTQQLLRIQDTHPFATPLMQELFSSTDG

Compound	max activation [%]
O=C(O)CCNC(=O)c1ccc(N=Nc2ccc(O)c(C(=O)O)c2)cc1	-1.98
CCCCCOC(=O)Nc1nc(=O)n([C@@H]2O[C@H](C)[C@@H](O)[C@H]2O)cc1F	-1.91
Cc1c(C)n(CCN(C)C)c2ccc(C(=O)OCCN(C)C)cc12	6.74
Nc1[nH]c(=O)ncc1F	-0.668

What follows are molecules tested against Nuclear receptor subfamily 1 group I member 2 (Homo sapiens) (UniProt O75469) (assay: CYP3A4 induction through human pregnane X receptor (PXR) by small molecules, qHTS assay (AID 1346984; note: nearly all actives have a fitted effect of over 40% in size; note: potency is the fitted concentration of half-maximal effect)). Settings: DPX-2 HepG2 PXR, CYP3A4-luciferin luminescence, 24 h; series mostly up to 46.1 µM; activation: at the top concentration.
Method in brief: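 Read-out is luminescence after One-Glo addition, following a 3 hr, 37C incubation with Luciferin-IPA CYP3A4 substrate (3uM final). Before that, compounds were on DPX-2 cells (HepG2 co-transfected with PXR element plus CYP3A4-promoter luciferase) for 24 hr at 37C.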

Compound	activation	Potency
C[C@H](O)C(=O)Nc1c(I)c(C(=O)NC(CO)CO)c(I)c(C(=O)NC(CO)CO)c1I	-7.18% [at 20.6 µM]	
[O-][N+](=Nc1ccccc1)c1ccccc1	-10%	
NC(N)=NS(=O)(=O)c1ccc(N)cc1	10.4% [at 20.6 µM]	
O=C(O)CCNC(=O)c1ccc(N=Nc2ccc(O)c(C(=O)O)c2)cc1	6.23%	
NC(=O)CCCCC1CCSS1 (stereo not given)	14.2%	
CCCC(=O)O[C@]1(C(=O)CCl)[C@@H](C)C[C@H]2[C@@H]3CCC4=CC(=O)C=C[C@]4(C)[C@@]3(F)C(=O)C[C@@]21C		0.631 µM (active)
Nc1nc(F)nc2c1ncn2[C@@H]1O[C@H](CO)[C@@H](O)[C@@H]1O	-5.31%	
O=C(O)c1ccccc1-c1ccc(C(F)(F)F)cc1	-8.53%	
CCCCCOC(=O)Nc1nc(=O)n([C@@H]2O[C@H](C)[C@@H](O)[C@H]2O)cc1F	-20.1%	
Cc1c(C)n(CCN(C)C)c2ccc(C(=O)OCCN(C)C)cc12	38.7%	
Nc1[nH]c(=O)ncc1F	1.05% [at 20.6 µM]	
NC(CS)C(=O)O (stereo not given)	-0.207%	

These molecules were tested against Nuclear receptor subfamily 1 group I member 2 (Homo sapiens) (UniProt O75469) (assay: Human pregnane X receptor (PXR) activation by small molecules, qHTS assay (AID 1346985; note: nearly all actives have a fitted effect of over 40% in size; note: potency is the fitted concentration of half-maximal effect)). Settings: DPX-2 HepG2 CYP3A4-luciferase, 24 h; series mostly up to 38.3 µM; activation: at the top concentration.
Method in brief: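 DPX-2 cells (HepG2 co-transfected with a PXR response element and a CYP3A4-promoter luciferase construct) were seeded at 2,000 per well, rested 5 hr at 37C, then exposed to DMSO-dissolved compounds for 24 hr. Activation was read as luciferase luminescence.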

Compound	activation	Potency
C[C@H](O)C(=O)Nc1c(I)c(C(=O)NC(CO)CO)c(I)c(C(=O)NC(CO)CO)c1I	8.21% [at 17.1 µM]	
[O-][N+](=Nc1ccccc1)c1ccccc1	16.6%	
NC(N)=NS(=O)(=O)c1ccc(N)cc1	4.53% [at 17.1 µM]	
O=C(O)CCNC(=O)c1ccc(N=Nc2ccc(O)c(C(=O)O)c2)cc1	-4.57%	
NC(=O)CCCCC1CCSS1 (stereo not given)	2.5%	
CCCC(=O)O[C@]1(C(=O)CCl)[C@@H](C)C[C@H]2[C@@H]3CCC4=CC(=O)C=C[C@]4(C)[C@@]3(F)C(=O)C[C@@]21C		11.2 µM (active)
Nc1nc(F)nc2c1ncn2[C@@H]1O[C@H](CO)[C@@H](O)[C@@H]1O	-3.85%	
O=C(O)c1ccccc1-c1ccc(C(F)(F)F)cc1	1.65%	
CCCCCOC(=O)Nc1nc(=O)n([C@@H]2O[C@H](C)[C@@H](O)[C@H]2O)cc1F	9.47%	
Nc1[nH]c(=O)ncc1F	7.42% [at 17.1 µM]	
NC(CS)C(=O)O (stereo not given)	5.95%	

What follows are molecules tested against Cytochrome P450 2D6 (Homo sapiens) (UniProt P10635) (assay: Cytochrome P450 Family 2 Subfamily D Member 6 (CYP2D6) small molecule antagonists: luciferase reporter qHTS assay (AID 1671196; note: nearly all actives have a fitted effect of over 50% in size; note: potency is the fitted concentration of half-maximal effect)). Settings: P450-Glo CYP2D6 enzyme assay, luciferin luminescence, 1 h; series mostly up to 115 µM; activity change, negative = inhibition: at the top concentration.
Method in brief: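 CYP2D6 activity was followed as luminescence from its luciferin product after a 1 h NADPH-driven reaction at room temperature. Enzyme-substrate mix and compound were pre-incubated for 10 min, and the signal was read 20 min after adding detection reagent.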

Cytochrome P450 2D6 (Homo sapiens), sequence (P10635 whole entry, looked up): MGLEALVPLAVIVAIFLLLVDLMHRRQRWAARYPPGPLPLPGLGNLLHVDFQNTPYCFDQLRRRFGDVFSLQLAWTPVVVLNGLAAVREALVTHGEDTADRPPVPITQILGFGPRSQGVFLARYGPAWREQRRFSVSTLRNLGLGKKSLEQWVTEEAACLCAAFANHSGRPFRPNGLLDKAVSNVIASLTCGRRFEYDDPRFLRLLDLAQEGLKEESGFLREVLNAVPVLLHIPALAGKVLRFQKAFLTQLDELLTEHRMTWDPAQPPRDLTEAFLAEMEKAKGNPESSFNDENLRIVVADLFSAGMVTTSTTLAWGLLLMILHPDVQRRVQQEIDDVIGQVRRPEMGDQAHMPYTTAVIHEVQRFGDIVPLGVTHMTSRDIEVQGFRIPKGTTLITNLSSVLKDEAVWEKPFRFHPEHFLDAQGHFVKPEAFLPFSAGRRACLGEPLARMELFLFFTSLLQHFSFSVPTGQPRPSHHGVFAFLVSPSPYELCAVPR

Compound	activity change, negative = inhibition	Potency
Oc1cc(O)c2c(c1)O[C@H](c1ccc(O)c(O)c1)[C@H](O)C2	-1.68% [at 53 µM]	
CCCCCC[C@@H](CCC)C(=O)O	2.66% [at 53 µM]	
C[C@H](O)C(=O)Nc1c(I)c(C(=O)NC(CO)CO)c(I)c(C(=O)NC(CO)CO)c1I	-20.8% [at 53 µM]	
NC(N)=NS(=O)(=O)c1ccc(N)cc1	-15.7% [at 53 µM]	
CCCC=O	0.876%	
COc1nc(C)nc(N)n1	-3.34%	
COc1cc(C)cc(O)c1	-11.9%	
COc1ccc(NC(C)=O)cc1		41 µM (active)
Nc1ccn(C2CO[C@H](CO)O2)c(=O)n1 (stereo not given in full)	-1.36% [at 53 µM]	
O=C(O)CCNC(=O)c1ccc(N=Nc2ccc(O)c(C(=O)O)c2)cc1	-11.1% [at 53 µM]	
COC(=O)c1ccc(C(=O)OC)c(C(=O)OC)c1	-8.52%	
CCCC(=O)O[C@]1(C(=O)CCl)[C@@H](C)C[C@H]2[C@@H]3CCC4=CC(=O)C=C[C@]4(C)[C@@]3(F)C(=O)C[C@@]21C		11 µM (active)
Nc1nc(F)nc2c1ncn2[C@@H]1O[C@H](CO)[C@@H](O)[C@@H]1O		34.7 µM (active)
O=C(O)Cc1cc(I)c(Oc2cc(I)c(O)c(I)c2)c(I)c1	6.24% [at 53 µM]	
CCN1CCCC1CNC(=O)c1cc(S(N)(=O)=O)ccc1OC (stereo not given)		20 µM (active)
O=C(O)c1ccccc1-c1ccc(C(F)(F)F)cc1	-10.3% [at 53 µM]	
CCn1c(=O)c2c(nc(/C=C/c3ccc(OC)c(OC)c3)n2C)n(CC)c1=O	-12% [at 53 µM]	
CCCCCOC(=O)Nc1nc(=O)n([C@@H]2O[C@H](C)[C@@H](O)[C@H]2O)cc1F	1.5% [at 53 µM]	
Cc1c(C)n(CCN(C)C)c2ccc(C(=O)OCCN(C)C)cc12	-7.16% [at 53 µM]	
Nc1[nH]c(=O)ncc1F	-1.61% [at 53 µM]	
CC(CCO)CCCC(C)(C)O (stereo not given)	-51.8%	
NCCN1CCNC1=O	-11.8%	
CCN1CCCC(OC(=O)C(c2ccccc2)c2ccccc2)C1 (stereo not given)		1.38 µM (active)
CCCC(C)CO (stereo not given)		79.7 µM (active)
CCCCCCCCC=O	-7.85%	
CC1=CC(C)C(C=O)C(C)C1 (stereo not given)	-17.4%	
NC(CS)C(=O)O (stereo not given)	-5.57% [at 53 µM]	
CC(C)N1C(=O)c2ccccc2C1=O	-1.89%	
C1=C\CC/C=C\CC/C=C\CC/1	-9.49%	
CCCCc1ccc2cccc(S(=O)(=O)O)c2c1	0.914%	

What follows are molecules tested against Cytochrome P450 2C19 (Homo sapiens) (UniProt P33261) (assay: Cytochrome P450 Family 2 Subfamily C Member 19 (CYP2C19) small molecule antagonists: luciferase reporter qHTS assay (AID 1671197; note: nearly all actives have a fitted effect of over 65% in size; note: potency is the fitted concentration of half-maximal effect)). Settings: P450-Glo CYP2C19 enzyme, luciferin luminescence, 1 h; series mostly up to 115 µM; activity change, negative = inhibition: at the top concentration.
Method in brief: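 CYP2C19 P450-Glo, 1536-well qHTS. Cpd + enzyme/proluciferin substrate 10 min RT; + NADPH regen, 37C 1 h; stop with luciferin detection reagent, 20 min RT, luminescence (RLU). Pos ctrl ketoconazole.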

Cytochrome P450 2C19 (Homo sapiens), sequence (P33261 whole entry, looked up): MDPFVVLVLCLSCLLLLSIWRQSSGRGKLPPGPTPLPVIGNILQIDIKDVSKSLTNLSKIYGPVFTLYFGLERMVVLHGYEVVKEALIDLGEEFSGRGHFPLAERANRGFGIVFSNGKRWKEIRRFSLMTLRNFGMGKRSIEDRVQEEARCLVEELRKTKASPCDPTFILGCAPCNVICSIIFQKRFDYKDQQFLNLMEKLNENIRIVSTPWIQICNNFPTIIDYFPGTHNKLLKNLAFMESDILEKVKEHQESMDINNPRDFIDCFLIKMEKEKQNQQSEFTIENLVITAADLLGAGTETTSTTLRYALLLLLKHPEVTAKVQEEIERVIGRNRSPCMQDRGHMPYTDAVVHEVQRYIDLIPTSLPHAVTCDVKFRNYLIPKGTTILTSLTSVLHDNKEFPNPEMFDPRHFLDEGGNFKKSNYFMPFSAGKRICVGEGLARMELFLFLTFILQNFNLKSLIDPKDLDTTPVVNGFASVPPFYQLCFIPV

Compound	activity change, negative = inhibition	Potency
Oc1cc(O)c2c(c1)O[C@H](c1ccc(O)c(O)c1)[C@H](O)C2	11.4% [at 52.9 µM]	
CCOC(=O)[C@H](CCc1ccccc1)N[C@@H](C)C(=O)N1CCC[C@H]1C(=O)O	20.4% [at 52.9 µM]	
[O-][N+](=Nc1ccccc1)c1ccccc1		63.3 µM (active)
NC(N)=NS(=O)(=O)c1ccc(N)cc1	49.6% [at 52.9 µM]	
CCCC=O	-1.35%	
COc1nc(C)nc(N)n1	-17.8%	
COc1cc(C)cc(O)c1	-30.4%	
COc1ccc(NC(C)=O)cc1	-20.1%	
Nc1ccn(C2CO[C@H](CO)O2)c(=O)n1 (stereo not given in full)	11.2% [at 52.9 µM]	
O=C(O)CCNC(=O)c1ccc(N=Nc2ccc(O)c(C(=O)O)c2)cc1	17% [at 52.9 µM]	
COC(=O)c1ccc(C(=O)OC)c(C(=O)OC)c1		39.9 µM (active)
NC(=O)CCCCC1CCSS1 (stereo not given)	-1.31% [at 52.9 µM]	
CCCC(=O)O[C@]1(C(=O)CCl)[C@@H](C)C[C@H]2[C@@H]3CCC4=CC(=O)C=C[C@]4(C)[C@@]3(F)C(=O)C[C@@]21C		7.76 µM (active)
O=C(O)Cc1cc(I)c(Oc2cc(I)c(O)c(I)c2)c(I)c1	9.72% [at 52.9 µM]	
O=C(O)c1ccccc1-c1ccc(C(F)(F)F)cc1	21.9% [at 52.9 µM]	
CCCCCOC(=O)Nc1nc(=O)n([C@@H]2O[C@H](C)[C@@H](O)[C@H]2O)cc1F	-1.19% [at 52.9 µM]	
NCCN1CCNC1=O	2.41%	
CCCCCCCCC=O	3.45%	
CC1=CC(C)C(C=O)C(C)C1 (stereo not given)	20.5%	
NC(CS)C(=O)O (stereo not given)	-8.81% [at 52.9 µM]	
CC(C)N1C(=O)c2ccccc2C1=O	-10.1%	
C1=C\CC/C=C\CC/C=C\CC/1	8.1%	
CCCCc1ccc2cccc(S(=O)(=O)O)c2c1	0.814%	
